Results on 96 molecules are retold here after PubChem BioAssay AID624330 (Southern Research Specialized Biocontainment Screening …, 2012).

The structures appear in SMILES notation. Screen size: about 340,000 compounds; about 2,100 (0.62%) were called active. Not all results are given here. Potency and affinity values are given separately. A number with no mark means an inactive call.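 How the source made its calls: active means first-screen hits whose inhibition reached a set limit at any dose in the follow-up dose series; inconclusive means inhibition above the set first-screen limit but never retested; inactive means the rest.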

Broadly, the inhibition is the relative decrease from the control value, in per cent.

Rac GTPase-activating protein 1 (Homo sapiens), sequence (Q9H0H5 whole entry, looked up): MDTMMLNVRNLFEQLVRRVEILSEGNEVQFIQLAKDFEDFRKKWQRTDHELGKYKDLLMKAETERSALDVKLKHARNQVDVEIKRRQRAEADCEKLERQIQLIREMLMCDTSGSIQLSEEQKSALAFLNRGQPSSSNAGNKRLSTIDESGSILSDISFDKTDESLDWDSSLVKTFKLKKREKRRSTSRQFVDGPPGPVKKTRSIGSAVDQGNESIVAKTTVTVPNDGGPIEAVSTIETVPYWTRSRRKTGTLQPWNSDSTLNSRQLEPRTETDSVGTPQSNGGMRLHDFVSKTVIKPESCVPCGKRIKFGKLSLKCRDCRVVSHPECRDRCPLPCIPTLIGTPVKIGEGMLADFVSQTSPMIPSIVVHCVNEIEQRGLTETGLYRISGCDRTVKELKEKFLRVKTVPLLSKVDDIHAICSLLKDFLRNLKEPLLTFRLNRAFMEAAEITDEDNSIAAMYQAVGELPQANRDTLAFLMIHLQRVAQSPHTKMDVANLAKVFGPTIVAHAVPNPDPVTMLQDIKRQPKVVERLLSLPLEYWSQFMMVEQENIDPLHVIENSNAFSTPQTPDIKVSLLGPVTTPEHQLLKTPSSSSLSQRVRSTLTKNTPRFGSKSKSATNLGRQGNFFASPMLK

This assay addresses Rac GTPase-activating protein 1 (Homo sapiens) (UniProt Q9H0H5). The assay can be described thus: MgcRacGAP GTPase-activating activity inhibitors, confirmation, biochemical, ADP Hunter fluorescence, primary and confirmatory (AID 624330).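 Further: fluorescence reports GDP produced by GAP-driven GTP hydrolysis.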 As to conditions: MgcRacGAP-stimulated Rac1 GTP hydrolysis, at 30 µM, active compounds read high, GST-tagged Rac1 F28L mutant substrate.
Turning to `Nc1c(C(=O)N2CCCCC2)sc(=S)n1-c1ccccc1`, the inhibition is 10.5%.

In the case of `Nc1c(C(=O)N2CCOCC2)sc(=S)n1-c1ccccc1`, the inhibition is 11.6%.

With `NC(=O)c1ccccc1NC(=O)C1CCCO1` (stereo unspecified), the inhibition is 5.38%.

Take `C/C(O)=C(\C#N)c1nc2ccccc2[nH]1`: the inhibition was 6.3%.

Regarding `C/C(O)=C(/C#N)c1nc2ccccc2[nH]1`, the inhibition is 9.91%.

Turning to `CCc1cccc(C)c1NC(=O)CC(C)(C)CC(=O)O`, the inhibition is -15.4%.

For the molecule `Cc1ccc(N/N=C(\C#N)C(N)=S)cc1C`, the inhibition was 14.2%.

On to `COc1ccc(CC(=O)Nc2cc(S(=O)(=O)N3CCOCC3)ccc2N2CCCC2)cc1`, for which the inhibition is -0.25%.

Turning to `CCN(CC)S(=O)(=O)c1ccc(NC(=O)CNC2CCCCC2)cc1`, the inhibition was 31.5%.

`CN(C)S(=O)(=O)c1cccc(NC(=O)CCCC2CCCCC2)c1`: the inhibition is 4.27%.

Take `Cc1ccc(NC(=O)CNCC2CCCCC2)cc1S(=O)(=O)N(C)C`: the inhibition was 28.9%.

In the case of `CCN(CC)S(=O)(=O)c1cccc(NC(=O)CN(C)C2CCCCC2)c1`, the inhibition is -0.2%.

With `COc1ccc(S(=O)(=O)Nc2ccccc2C(=O)N2CCOCC2)cc1OC`, the inhibition was 3.41%.

For the molecule `COc1ccc(CCNC(=O)C(C)SCC(=O)Nc2ccc(F)cc2)cc1` (stereo unspecified), the inhibition is 6.87%.

With `Cc1cc([N+](=O)[O-])nn1CC(=O)Nc1nc2ccccc2s1`, the inhibition is 6.23%.

For `COc1ccccc1C(=O)N/N=C(\C)c1ccc(NC(=O)Cc2ccccc2)cc1`, the inhibition was 7.02%.

In the case of `COc1cc(C(=O)O)ccc1O`, the inhibition was 9.79%.

For `COc1cccc(C(=O)N/N=C(\C)c2ccc(NC(=O)Cc3ccccc3)cc2)c1OC`, the inhibition was 10.3%.

On to `COc1ccc(/C(C)=N/NC(=O)Cc2c(C)nc(C)[nH]c2=O)cc1`, for which the inhibition was -5.47%.

For the molecule `COc1ccc(/C(C)=N/NC(=O)c2ccncc2)cc1`, the inhibition is 4.26%.

`C/C(=N\NC(=O)C(O)(c1ccccc1)c1ccccc1)c1ccc(NC(=O)CCCC(=O)O)cc1`: the inhibition was 7.64%.

`COc1ccccc1OCC(=O)N/N=C(\C)c1ccc2ccccc2c1`: the inhibition was 5.4%.

In the case of `COc1ccc(/C(C)=N/NC(=O)c2ccncc2)cc1[N+](=O)[O-]`, the inhibition was 3.87%.

Regarding `Cc1ccccc1N1CCN(C2=NC(=O)/C(=C/c3cn[nH]c3-c3ccccc3)S2)CC1`, the inhibition is -0.05%.

On to `CC(=O)N1c2ccc(S(=O)(=O)N3CCCCC3)cc2CC1C(=O)NCc1ccc(N(C)C)cc1` (stereo unspecified), for which the inhibition was 3.76%.

Regarding `Fc1ccc(CNC(=S)NCc2ccc(F)cc2)cc1`, the inhibition was -6.74%.

Take `CCNC(=S)N(Cc1cccs1)Cc1cc2cc(OCC)ccc2[nH]c1=O`: the inhibition was 9.83%.

For `COc1ccc(OCCOCCOc2ccc(C)cc2[N+](=O)[O-])cc1`, the inhibition is 4.97%.

As to `Cc1cnc(C(=O)OC(C(=O)c2c[nH]c3ccccc23)c2ccccc2)cn1` (stereo unspecified), the inhibition is 10%.

Take `C=C1/C=C(\C)C(C)(O)CC(O)CC(=O)C(O)C(O)C(C)CC(C)OC(=O)/C(C)=C/CC/C=C/C(OC)C(O)CC(C)C1` (stereo unspecified): the inhibition was 9.68%.

With `COc1cc(CN2CCCC(CO)(Cc3ccccc3C)C2)cc2c1OCO2` (stereo unspecified), the inhibition is 1.83%.

Consider `O=C(Nc1cc(Br)ccc1O)c1cc(-c2ccco2)on1`, for which the inhibition was 8.94%.

As for `Brc1ccc(OCCOCCN2CCOCC2)cc1`, the inhibition was 4.13%.

For `Brc1cccc(OCCN2CCCCC2)c1`, the inhibition was 17.4%.

For `Clc1cccc(OCCN2CCOCC2)c1`, the inhibition is 10.7%.

As to `Brc1ccc(OCCN2CCOCC2)cc1`, the inhibition was 28.6%.

For the molecule `O=C(/C=C/c1cccc([N+](=O)[O-])c1)OCC(=O)N1CCN(C(=O)c2ccco2)CC1`, the inhibition was 4.32%.

For the molecule `COc1cc(/C=C/C(=O)OCC(=O)N2CCCc3ccccc32)ccc1OCC#N`, the inhibition was 6.56%.

Regarding `COc1ccccc1OCC(=O)N1CC2(C)CC1CC(C)(C)C2` (stereo unspecified), the inhibition is 8.14%.

For `CCOC(=O)/C=C/C(=O)OCC(=O)N1CCN(C(=O)c2ccco2)CC1`, the inhibition is 8.47%.

Turning to `COc1cc(/C=C/C(=O)OCC(=O)N2CCCc3ccccc32)ccc1OC(F)F`, the inhibition is 1.81%.

For the molecule `COc1ccc(/C=N/OCC(=O)N2CC3(C)CC2CC(C)(C)C3)cc1OC` (stereo unspecified), the inhibition was 4.24%.

For the molecule `COc1ccccc1C(=O)OCC(=O)N1CCC(Cc2ccccc2)CC1`, the inhibition is 6.97%.

For `COc1cccc(OC)c1C(=O)OCC(=O)N1CCC(Cc2ccccc2)CC1`, the inhibition was -0.57%.

On to `Cc1ccc(-c2ccc(=O)n(CC(=O)NCCN(CC(C)C)CC(C)C)n2)cc1`, for which the inhibition is 8.51%.

Regarding `O=C1C(CO)C(CO)C(CO)C1CO` (stereo unspecified), the inhibition was -2.59%.

For the molecule `CNCCCc1[nH]nc(N)c1C#N`, the inhibition is 9.11%.

Take `CCN(CC(=O)Nc1c(F)cccc1F)C(=O)c1cn2ccccc2n1`: the inhibition is 2.69%.

Turning to `Cc1ccn2cc(CCNC(=O)c3ccc(Br)o3)nc2c1`, the inhibition was 13.4%.

For `O=S(=O)(CCc1nc2ccccc2s1)c1ccc2ccccc2c1`, the inhibition was 18.8%.

In the case of `CCN(CC)S(=O)(=O)c1ccc(NN)nc1`, the inhibition was -5.75%.

For `COc1ccc(/C=C/C(=O)OCC(=O)N2CCN(S(=O)(=O)c3ccc(C)cc3C)CC2)cc1OC`, the inhibition is -0.78%.

In the case of `COc1cc(/C=C/C(=O)OCC(=O)N2CCN(S(=O)(=O)c3ccc(C)cc3C)CC2)ccc1OC(F)F`, the inhibition is 5.89%.

Consider `COc1ccc(/C=C/C(=O)OCC(=O)N2CCCCCC2)cc1OC`, for which the inhibition is 0.54%.

Turning to `COc1cc(/C=C/C(=O)OCC(=O)N2CCCC2)cc(OC)c1OC`, the inhibition was 4.39%.

For the molecule `COc1cc(C(=O)O)nc(OC)n1`, the inhibition was 0.97%.

Take `CCOC(=O)c1nn(-c2ccc(Cl)cc2)c(=O)c(C#N)c1C`: the inhibition was 5.44%.

With `O=C(O)CNC(=O)c1ccc(Oc2c(F)c(F)c(Oc3ccc(C(=O)NCC(=O)O)cc3)c(F)c2F)cc1`, the inhibition is -1.5%.

Consider `N#CCSc1nnc2sc3ccccc3n12`, for which the inhibition was 5.4%.

As for `O=S(=O)(O)c1nnc2sc3ccccc3n12`, the inhibition is 7.48%.

On to `O=S(=O)(Cc1ccccc1)N1CCN(Cc2ccc3c(c2)OCO3)CC1`, for which the inhibition was 4.33%.

For the molecule `Cc1cccc(NC(=O)C2C3C=CC(C4CC34)C2C(=O)O)c1` (stereo unspecified), the inhibition was 10%.

With `Cc1nc2ncnn2c(C)c1Cc1cccc(C(F)(F)F)c1`, the inhibition is 5.74%.

For `CC1Cc2ccccc2N1C(=O)CNc1ccccc1N1CCCCC1` (stereo unspecified), the inhibition is -0.46%.

Turning to `CCCCNC(=O)N1c2ccccc2CC1C` (stereo unspecified), the inhibition was 1.84%.

Consider `Cc1cc(N2C(=O)C(O)=C(C(=O)c3cc4ccccc4o3)C2c2ccc(Cl)cc2)no1` (stereo unspecified), for which the inhibition was -5.51%.

Consider `O=[N+]([O-])c1ccccc1NS(=O)(=O)c1ccccc1`, for which the inhibition is 0.32%.

For `Cc1ccc2[nH]ccc(=O)c2c1`, the inhibition was 10.1%.

Take `O=c1cc[nH]c2c1ccc1c(=O)cc[nH]c12`: the inhibition is 10.4%.

Take `CC1CCC2(CC1)NC(=O)N(CC(=O)N1CC(C)CC(C)C1)C2=O` (stereo unspecified): the inhibition is 3.96%.

In the case of `CCc1ccc2c(c1)C(c1ccc([N+](=O)[O-])cc1)=NNC(c1ccc(C)cc1)=N2`, the inhibition is 11%.

Regarding `O=C(O)c1cc(N/N=C/c2ccncc2)ccc1Cl`, the inhibition was -1.57%.

Take `Cc1ccc(/C=N/Nc2ccc(F)cc2)s1`: the inhibition is 8.64%.

As for `Cc1ccc(/C=N/Nc2cccc(C(=O)O)c2)s1`, the inhibition was 27.8%.

With `CSc1ccc(/C=N/Nc2ccc(Cl)c(C(=O)O)c2)cc1`, the inhibition is 5.85%.

With `CCOC(=O)c1ccc(N2N=C(C)/C(=C/C=C/c3ccco3)C2=O)cc1`, the inhibition was 3.99%.

Turning to `O=C1NN(c2ccc(F)cc2)C(=O)/C1=C\C=C\c1ccco1`, the inhibition is 8.7%.

On to `CC1=NN(c2ccc(C(=O)OC(C)C)cc2)C(=O)/C1=C\C=C\c1ccco1`, for which the inhibition is 3.71%.

Regarding `CC1=NN(c2ccc(Cl)c(C(=O)O)c2)C(=O)C1`, the inhibition was 14.9%.

As to `O=C(C1=C(O)C(=O)N(CCN2CCOCC2)C1c1cccc(Br)c1)c1cc2ccccc2o1` (stereo unspecified), the inhibition is 4.64%.

As for `C=CCC[C@@H](Cc1ccc(F)cc1)C(=O)OC[C@@H](Cc1c[nH]c2ccccc12)NC(=O)[C@@H](CC=C)CC(=O)N[C@H](CO)Cc1ccccc1`, the inhibition was 11.1%.

Turning to `CCN(CC)C1CCN(C(=O)c2cc(COc3cccc4cccnc34)on2)C1` (stereo unspecified), the inhibition was -5.07%.

Take `COC(=O)C(NC(C)=O)(Nc1ccc(C)cn1)C(F)(F)F` (stereo unspecified): the inhibition was -9.84%.

For the molecule `O=[N+]([O-])c1ccccc1CN1CCN(Cc2ccccn2)CC1`, the inhibition is 28.6%.

Turning to `COc1cc(CN2CCC(C(=O)NC(C)(C)C)CC2)ccc1OCc1ccccc1`, the inhibition is 29.2%.

For the molecule `CCOC(=O)c1cc(CC)sc1NC(=O)Cc1ccsc1`, the inhibition was 14.6%.

As for `C#Cc1ccc(CN2CCN(CCc3ccccc3)C(CCO)C2)cc1` (stereo unspecified), the inhibition is 5.19%.

Take `Cc1c(C)c2ccc(OCC(=O)NC3CCN(Cc4ccccc4)CC3)cc2oc1=O`: the inhibition was 4.93%.

`C[C@@H]1CCCCO[C@H](CN(C)C(=O)Nc2ccc(F)cc2)[C@@H](C)CN([C@H](C)CO)C(=O)c2cc(NC(=O)c3ccccc3)ccc2O1`: the inhibition is 5.34%.

With `O=C(O)c1ccccc1N=Nc1ccc(O)cc1`, the inhibition was 13.8%.

Regarding `Nc1ccc(N=Nc2ccccc2Cl)c(N)n1`, the inhibition is 10.4%.

For `Nc1ccc(N=Nc2ccccc2)c(N)n1`, the inhibition was 8.49%.

Take `Oc1ccc(N=Nc2ccc3ccccc3c2)cc1`: the inhibition is 18.5%.

Consider `O=C(Nc1cccc(-c2ccccc2)c1)N1CCN(C(=O)Nc2cccc(-c3ccccc3)c2)CC1`, for which the inhibition was 14.5%.

For the molecule `Cc1cc(NC(=O)c2ccc(C)o2)no1`, the inhibition was 2.09%.

Turning to `CCOC(=O)N1CCC(N2Cc3cccc(C(=O)Nc4ccc(N(CC)CC)cc4C)c3C2=O)CC1`, the inhibition was -10.8%.
